Shiga inhibitor: Shiga toxin inhibition. Vero cells, Shiga toxin protein synthesis inhibition reporter. inhibition, % at 38.7 µM. actives 9.2% (n = 290,000). AID 2315; in the data active means inhibition mostly above about 28%, no sharp cut-off; inactive means mostly below about 43%; further: 0% is about no effect
Cycloheximide cs: counter-screen for Shiga toxin inhibitors: cycloheximide protein synthesis inhibition; cell reporter, cycloheximide protein synthesis inhibition counterscreen; max response, %; actives 12% (n = 300,000); in the data active means max response mostly above about 13%, no sharp cut-off; inactive means mostly below about 14%; further: read at 38.3 µM for the half of the compounds with a filed dose; 0% is about no effect
LmPK inh: inhibitors of Leishmania mexicana pyruvate kinase | actives 0.37% (n = 290,000) | purified LmPK, Kinase-Glo ATP luminescence, 1 h | Potency, µM (doses to about 57.5 µM), for inactives: at the top dose activity change, negative = inhibition, hits mostly inhibitors | Q27686; further: potency means the concentration at half of the fitted maximal effect; on the % scale 0 is the no-effect control and ±100 the full control effect
Target sequence (Q27686 whole entry, looked up): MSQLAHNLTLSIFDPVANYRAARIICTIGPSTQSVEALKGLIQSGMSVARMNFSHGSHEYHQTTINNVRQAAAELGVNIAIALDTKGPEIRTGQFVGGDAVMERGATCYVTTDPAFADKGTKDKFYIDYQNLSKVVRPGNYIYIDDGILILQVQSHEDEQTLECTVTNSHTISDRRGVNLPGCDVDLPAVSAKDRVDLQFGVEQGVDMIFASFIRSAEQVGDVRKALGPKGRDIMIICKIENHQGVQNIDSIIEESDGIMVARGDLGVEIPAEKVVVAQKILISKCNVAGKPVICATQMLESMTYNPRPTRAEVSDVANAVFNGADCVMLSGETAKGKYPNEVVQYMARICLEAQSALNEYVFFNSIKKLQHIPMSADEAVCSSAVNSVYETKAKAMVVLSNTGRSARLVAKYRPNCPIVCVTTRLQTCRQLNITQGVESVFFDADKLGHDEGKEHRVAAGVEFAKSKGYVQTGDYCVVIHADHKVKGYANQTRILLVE
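Screened at intermediate enzyme activity to detect both inhibitors and activators: LmPK at 0.1 nM, with a 0.5 nM enzyme column as activation reference. PEP 0.5 mM, ADP 0.1 mM; ATP detected by luminescence after 1 h.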
Pf growth 48h: inhibits P. falciparum growth in the first generation, 48 h. actives 5.9% (n = 310,000). AID 504832. P. falciparum luciferase growth in erythrocytes, 48 h. Potency, µM (top dose mostly 28.7 µM), for the others: top-dose activity change, negative = inhibition, usual class: inhibitors; further: potency means the concentration at half of the fitted maximal effect; on the % scale 0 is the no-effect control and ±100 the full control effect
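Parasite viability was followed by luminescence of a genomically integrated firefly luciferase. Cultures held 0.1% parasitemia at 2% hematocrit (final), incubated under 5% CO2 at 37 C.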
Pf growth 96h: inhibits malaria parasite growth, 96 h | P. falciparum luciferase reporter growth, 96 h | Potency, µM (series often up to 28.7 µM), without a hit: top-dose activity change, negative = inhibition, usual class: inhibitors | actives 6.9% (n = 320,000) | AID 504834; further: potency means the concentration at half of the fitted maximal effect; on the % scale 0 is the no-effect control and ±100 the full control effect
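96 h incubation, 37 C, 5% CO2, of luciferase-reporter P. falciparum-infected RBCs (2% hematocrit, 0.05% parasitemia final) with test compounds; endpoint luminescence.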
The depositor's hits bear a star; ? = inconclusive; nt = no result given; + = active, no number; [ ] = remark or other dose. Most compounds without a hit are left out; they make up all but 22% or so of the library. Unless noted, the call rests on the fitted dose curve; in most records, active means well fitted inhibition curve with a large enough effect; inconclusive means small, poorly fitted or top-dose-only effect, or another doubt; inactive means no such curve, though single readings can be large or run the other way.

SMILES | Shiga inhibitor | Cycloheximide cs | LmPK inh | Pf growth 48h | Pf growth 96h
CCOCCCNC(=O)c1c[nH]c2ccc(S(=O)(=O)Nc3cccc(OC)c3)cc2c1=O | 23 | 1 | 1% | ? | ?
O=C(C1CC(=O)N(C2CCCCC2)C1)N1CCN(c2cccc(C(F)(F)F)c2)CC1 (centres undefined) | -3 | -3 | 3% | 16% | -18%
Cc1ccc(NC(=S)N(CCCN(C)C)Cc2cc3cc4c(cc3[nH]c2=O)OCO4)c(C)c1 | -23 | -1 | -5% | 9.3µM* | ?
Cc1cc(C(=O)Nc2nnc(C(F)(F)F)s2)no1 | 21 | 11 | 3% | -11% | -19%
CC(=O)Nc1cccc(C(=O)OCC(=O)N2CCC(c3ccccc3)=N2)c1 | nt | nt | nt | 106% | 149%
COc1cc(C(c2c(C)[nH][nH]c2=O)c2c(C)[nH][nH]c2=O)cc(Br)c1OC | -8 | -2 | 1% | 23% | 7.4µM*
Cc1occc1C(=O)Nc1ccc(S(=O)(=O)N2CCN(C)CC2)cc1 | -1 | 4 | 3% | 25% | nt
C(=N/Nc1nccs1)/c1cccnc1 | 22 | -2 | -2%[11.5 µM] | ? | ?
COc1ccc(NC(=O)CCc2nc(-c3ccc(C)cc3)no2)cc1Cl | 55 | 18 | 2% | 36% | nt
Cc1cc(C(=O)N[C@H](c2ccccc2)[C@@]2(C)C[C@@H]2[C@@H](C)C(=O)Nc2ccc3ccccc3c2)no1 | -11 | -2 | -1% | ? | 12µM*
Cc1ccc(C(=O)CSc2nc(C(C)C)nc3ccccc23)cc1 | 11 | 0 | -3% | 0% | 9%
O=C(CCC(=O)Nc1ccc(Br)cc1)N/N=C/c1ccc(F)cc1 | -7 | -2 | 1% | 5% | 7%
CN(C)c1cccc(C(=O)NC2CCCCCC2)c1 | 43* | 40* | -2% | 155% | nt
COc1ccc(-c2csc(-c3[nH]cnc3N)n2)cc1 | 86* | 28* | -2% | -26% | ?
O=C(Cn1c(-c2ccco2)nc2ccccc21)N1CCCCC1 | -8 | 9 | 7% | -2% | 31%
O=C1CC(C(=O)N2CCN(Cc3ccccc3)CC2)CN1Cc1ccccc1 (centres undefined) | nt | nt | nt | ? | 7%
Cc1ccc(C)c(C(=O)COC(=O)c2cccc(N3C(=O)c4c(C)nc5ccccc5c4C3=O)c2)c1 | 94* | 46* | 0% | 16% | 41%
Cc1ccc(C(=O)OCC(=O)Nc2cccc(S(=O)(=O)NC3=NCCCCC3)c2)c(C)c1 | 21 | 9 | -1%[11.5 µM] | -25% | 12%
CN(C(=O)c1ccc(NC(=O)Cc2cccc(NC(=O)C3CCCN(C(=O)C4CCCC4)C3)c2)cc1)C1CCCC1 (centres undefined) | nt | nt | nt | 12µM* | 3.7µM*
O=c1oc2ccccc2cc1-c1cn2cccnc2n1 | 103* | 57* | -19% | 212% | 8%
O=S(=O)(Nc1cc2nc3ccccc3nc2n1Cc1ccccc1)c1ccc(Cl)cc1 | 13 | 0 | 9% | 1.3µM* | 0.83µM*
CN(C)CCN(C(=O)c1ccc2c(c1)OCCO2)c1nc2ccc(Cl)cc2s1 | 36 | 27* | 6%[11.5 µM] | 46% | ?
COC(=O)N/N=C/c1cc(Cl)cc(Cl)c1OCc1ccc(F)cc1 | -45 | -1 | -2% | 32% | -80%
CCc1ccc2oc(C(=O)NCc3ccncc3)c(C)c2c1 | 50* | 22* | -3% | 25% | ?
Cc1ccc2[nH]c(=O)c(CN(Cc3ccc4c(c3)OCO4)Cc3nnnn3Cc3ccco3)cc2c1 | -14 | -3 | 4% | ? | nt
SMILES | Shiga inhibitor | Cycloheximide cs | LmPK inh | Pf growth 48h | Pf growth 96h
Cn1c(=O)c2ncn(CC(=O)Nc3nc(-c4ccc(Cl)cc4)cs3)c2n(C)c1=O | -12 | 2 | 2% | -27% | 68%
O=C(CNCc1ccccn1)N1CCc2ccccc2C1 | 38 | 16 | -4% | ? | ?
Cc1cccc(CSc2nnc(-c3ccco3)o2)c1 | 89* | 32* | 0% | 0% | ?
O=C(c1cnc2n(c1=O)CCS2)N(c1ccccc1)C1CCCCC1 | 7 | -2 | 4% | ? | 6.6µM*
O=C1C([N+](=O)[O-])=C(O)c2cccc3cccc1c23 | 8 | 11* | -13% | 0% | 24%
CCCC[C@H](NC(=O)[C@H](CO)NC(=O)[C@H](Cc1ccc(O)cc1)NC(=O)[C@H](CO)NC(C)=O)C(=O)N[C@@H](CCC(=O)O)C(=O)N[C@@H](Cc1cnc[nH]1)C(=O)N[C@H](Cc1ccccc1)C(=O)N[C@@H](CCCNC(=N)N)C(=O)N[C@@H](Cc1c[nH]c2ccccc12)C(=O)NCC(=O)N[C@@H](CCCCN)C(=O)N1CCC[C@H]1C(=O)N[C@H](C(N)=O)C(C)C | -9 | -7 | nt | nt | nt
